Measured values from PubChem BioAssay (Tox21).
“And” between values parts separate entries of the source, which are not always exact repeats. Identical values can stand only once. Records with an inconclusive call do not appear. The source made the active and inactive calls. The call rests on the fitted dose curve; in most records, active means well fitted curve in the direction sought with a large enough effect in the repeat runs; inconclusive means weak or mixed curves; inactive means no such curve, though single readings can be large; an effect the other way counts as inactive or inconclusive.

Experiments:
[1] = A CellTox Green Cytotoxicity Assay to monitor cytotoxicity in HEK293 cells - 40 hour (AID 1224871); further: nearly all actives have a fitted effect of over 45% in size; further: potency means the concentration at half of the fitted maximal effect
Method in brief: (§1)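 Cytotoxicity was tracked continuously in HEK293 cells by a DNA-binding dye excluded from viable cells. Compounds were transferred in DMSO 5 h after seeding; fluorescence was recorded at intervals up to 40 h.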

[2] = qHTS RealTime-Glo MT Cell Viability Assay in HEK293 cells - 16 hour (AID 1224872); further: nearly all actives have a fitted effect of over 50% in size; further: potency means the concentration at half of the fitted maximal effect; on activity change, negative = cytotoxicity: top concentration of the series differs between compounds
Method in brief: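 Nonlytic real-time viability readout: viable cells convert prosubstrate to NanoLuc substrate, giving luminescence proportional to live cell number. HEK293, 600 cells/well, compound added after 5 h, continuous culture at 37 C.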

[3] = qHTS RealTime-Glo MT Cell Viability Assay in HepG2 cells - 8 hour (AID 1224873); further: nearly all actives have a fitted effect of over 55% in size; further: potency means the concentration at half of the fitted maximal effect
Method in brief: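 HepG2 cells (600/well) mixed with RealTime-Glo MT reagent, settled 5 h at 37 C/5% CO2 before compound addition. Nonlytic NanoLuc luminescence from viable-cell prosubstrate reduction read repeatedly during 40 h treatment at 37 C.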

[4] = qHTS RealTime-Glo MT Cell Viability Assay in HEK293 cells - 40 hour (AID 1224874); conditions: RealTime-Glo luminescence; max response: hits give low values; further: nearly all actives have a fitted effect of over 50% in size; further: potency means the concentration at half of the fitted maximal effect
Method in brief: (§2)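 Nonlytic bioluminescent viability monitoring. HEK293 at 600 cells/well with reagent; 5 h settle; compound transfer by pintool; plates held at 37 C and read at set time points.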

[5] = A CellTox Green Cytotoxicity Assay to monitor cytotoxicity in HEK293 cells - 24 hour (AID 1224875); further: nearly all actives have a fitted effect of over 45% in size; further: potency means the concentration at half of the fitted maximal effect; on activity change: series mostly up to about 77 µM
Method in brief: as §1

[6] = qHTS RealTime-Glo MT Cell Viability Assay in HepG2 cells - 32 hour (AID 1224877); further: nearly all actives have a fitted effect of over 55% in size; further: potency means the concentration at half of the fitted maximal effect
Method in brief: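 Luminescence read-out: viable HepG2 cells reduce a prosubstrate to a NanoLuc substrate, giving a signal proportional to live cell number. Reads taken at 0, 8, 16, 24, 32 and 40 h of compound exposure at 37 C.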

[7] = A CellTox Green Cytotoxicity Assay to monitor cytotoxicity in HepG2 cells - 24 hour (AID 1224878); further: nearly all actives have a fitted effect of over 45% in size; further: potency means the concentration at half of the fitted maximal effect
Method in brief: (§3)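 Real-time, homogeneous cytotoxicity readout: dead-cell DNA staining by CellTox Green in HepG2 monolayers, fluorescence measured at timed intervals up to 40 h of continuous compound exposure.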

[8] = A CellTox Green Cytotoxicity Assay to monitor cytotoxicity in HepG2 cells - 16 hour (AID 1224876); further: nearly all actives have a fitted effect of over 45% in size
Method in brief: as §3

[9] = A CellTox Green Cytotoxicity Assay to monitor cytotoxicity in HepG2 cells - 40 hour (AID 1224879); further: nearly all actives have a fitted effect of over 40% in size; further: potency means the concentration at half of the fitted maximal effect
Method in brief: as §3

[10] = qHTS RealTime-Glo MT Cell Viability Assay in HEK293 cells - 0 hour (AID 1224880)
Method in brief: as §2
On the % scale 0 is the no-effect control and ±100 the full control effect.

OC1CCC(C2CCCCC2)CC1 (configuration not stated)
active: Potency [7] 43.6 µM
inactive: Potency [1] | Potency [2] | Potency [3] | max response [4] -6.69% | Potency [5] | Potency [6]

Cc1cccc2cccnc12
inactive: Potency [1] | Potency [2] | Potency [3] | max response [4] 0.538% | Potency [5] | Potency [8] | Potency [6] | Potency [7] | Potency [9] | Potency [10]

NC(=O)c1cccc([N+](=O)[O-])c1
inactive: Potency [1] | Potency [2] | Potency [3] | max response [4] -0.169% | Potency [5] | Potency [6] | Potency [7] | Potency [9] | Potency [10]

CC(C)CCOC(=O)/C=C/c1ccccc1
inactive: Potency [1] | Potency [2] | Potency [3] | max response [4] -4.61% | Potency [5] | Potency [8] | Potency [6] | Potency [7] | Potency [9] | Potency [10]

COc1cc(C)ccc1O
inactive: Potency [1] | Potency [2] | Potency [3] | max response [4] 3.04% | Potency [5] | Potency [6] | Potency [7] | Potency [9] | Potency [10]

CC(=O)Oc1cc2c(s1)CCN(C(C(=O)C1CC1)c1ccccc1F)C2 (configuration not stated)
inactive: Potency [1] | Potency [2] | Potency [3] | max response [4] -4.77% | Potency [5] | Potency [8] | Potency [6] | Potency [7] | Potency [9] | Potency [10]

NC[C@H]1O[C@H](O[C@H]2[C@H](O[C@@H]3O[C@H](CO)[C@@H](O)[C@H]3O)C(O)[C@H](N)C[C@@H]2N)[C@H](N)[C@@H](O)[C@@H]1O (some centres not stated)
inactive: cytotoxicity increase [1] -12.4% [at 6.97 µM] | activity change, negative = cytotoxicity [2] 3.13% [at 6.97 µM] | viability change, negative = cytotoxic [3] 2.91% [at 6.97 µM] | max response [4] 4.82% | activity change [5] -9.09% [at 6.97 µM, hits give high values] | cytotoxicity increase [8] 11% [at 6.97 µM] | activity change, negative = cytotoxic [6] 0.467% [at 6.97 µM] | cytotoxicity [7] 9.58% [at 6.97 µM] | cytotoxicity increase [9] 9.38% [at 6.97 µM] | activity change, negative = cytotoxicity [10] 10.7% [at 6.97 µM]

COC(=O)c1ccccc1OC
inactive: Potency [1] | Potency [2] | Potency [3] | max response [4] 2.19% | Potency [5] | Potency [8] | Potency [6] | Potency [7] | Potency [9] | Potency [10]

CCCCC(CC)COC(=O)CCCCC(=O)OCc1ccccc1 (configuration not stated)
inactive: Potency [1] | Potency [2] | Potency [3] | max response [4] -2.79% | Potency [5] | Potency [6] | Potency [7] | Potency [9] | Potency [10]

Cc1c(C)c2c(c(C)c1O)CC[C@@](C)(CCC[C@H](C)CCC[C@H](C)CCCC(C)C)O2
inactive: Potency [1] | Potency [2] | Potency [3] | max response [4] -14.1% | Potency [5] | Potency [6] | Potency [7] | Potency [9] | Potency [10]

Cc1nc(-c2ccc(Cl)cc2)oc1COC(C)(C)C(=O)O
inactive: Potency [1] | Potency [2] | Potency [3] | max response [4] 0.172% | Potency [5] | Potency [6] | Potency [7] | Potency [9] | Potency [10]

C=CC(C)(CCC=C(C)C)OC=O (configuration not stated)
inactive: Potency [1] | Potency [2] | Potency [3] | max response [4] 5.29% | Potency [5] | Potency [8] | Potency [6] | Potency [7] | Potency [9] | Potency [10]

O=S(=O)(O)c1ccccc1/C=C/c1ccc(-c2ccc(/C=C/c3ccccc3S(=O)(=O)O)cc2)cc1
inactive: Potency [1] | Potency [2] | Potency [3] | max response [4] 3.02% | Potency [5] | Potency [6] | Potency [7] | Potency [9] | Potency [10]

CCCCC(CC)CN1CN(CC(CC)CCCC)CC(C)(N)C1 (configuration not stated)
active: Potency [1] 10.7 µM | Potency [2] 9.52 µM | Potency [3] 19 µM | Potency [4] 9.52 µM | Potency [5] 10.7 µM | Potency [6] 16.9 µM | Potency [7] 19 µM | Potency [9] 19 µM

CCCCCCC1CCCC(=O)O1 (configuration not stated)
inactive: Potency [1] | Potency [2] | Potency [3] | max response [4] 3.13% | Potency [5] | Potency [6] | Potency [7] | Potency [9] | Potency [10]

C=C(CC)C(=O)c1ccc(OCC(=O)O)c(Cl)c1Cl
inactive: Potency [1] | Potency [2] | Potency [3] | max response [4] -6.17% and 15.5% | Potency [5] | Potency [6] | Potency [7] | Potency [9] | Potency [10]

C=Cc1cccc(C)c1
inactive: Potency [1] | Potency [2] | Potency [3] | max response [4] -2.09% and 3.82% | Potency [5] | Potency [8] | Potency [6] | Potency [7] | Potency [9] | Potency [10]

O=C1C(c2[nH]c3ccc(S(=O)(=O)O)cc3c2O)=Nc2ccc(S(=O)(=O)O)cc21
inactive: Potency [1] | Potency [2] | Potency [3] | max response [4] 10.2% | Potency [5] | Potency [8] | Potency [6] | Potency [7] | Potency [9] | Potency [10]

C[C@H]1NCc2cc(-c3ccc4c(=O)c(C(=O)O)cn(C5CC5)c4c3OC(F)F)ccc21
inactive: cytotoxicity increase [1] -4.15% [at 15.8 µM] | activity change, negative = cytotoxicity [2] -1.72% [at 15.8 µM] | viability change, negative = cytotoxic [3] -17% [at 15.8 µM] | max response [4] -6.6% | activity change [5] -2.55% [at 15.8 µM, hits give high values] | cytotoxicity increase [8] 1.43% [at 15.8 µM] | activity change, negative = cytotoxic [6] -0.83% [at 15.8 µM] | cytotoxicity [7] 1.74% [at 15.8 µM] | cytotoxicity increase [9] 1.86% [at 15.8 µM] | activity change, negative = cytotoxicity [10] -10.2% [at 15.8 µM]

CCCNCCC
inactive: Potency [1] | Potency [2] | Potency [3] | max response [4] -5.51% | Potency [5] | Potency [8] | Potency [6] | Potency [7] | Potency [9] | Potency [10]
